Each structure is given as a SMILES string. Some structures have more than one record in an assay (separate samples or runs), and their calls can disagree. The source made the active and inactive calls. The calls were made as follows: active = hit-call score of the fitted dose curve at least 0.9, where 1 is the maximum; inactive = score below 0.9.

Among the data in PubChem BioAssay (EPA / NIEHS) are outcome and AC50 values, retold here.

A short description of assay [1]: CEETOX_H295R_PROG: CeeTox H295R High-throughput Steroidogenesis Assay for Progesterone (PROG) (AID 2283442).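 As to AC50: human H295R adrenal cells primed with 10 µM forskolin before dosing.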 To be noted: actives raise or lower the signal. In a few lines:
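Progesterone read-out: HPLC-MS/MS on MTBE extracts of conditioned medium after 48 h chemical exposure of forskolin-primed (10 uM, 48 h) H295R cells. Gain or loss of signal was fitted relative to DMSO baseline.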

Read-out in assay [2]: Tumor necrosis factor receptor superfamily member 6 (Homo sapiens) (UniProt P25445)
Put plainly: LTEA_HepaRG_FAS: Life Technologies and Expression Analysis (LTEA) Assay for Fas cell surface death receptor (FAS) using HepaRG (AID 2283447). To be noted: mRNA level, 48 h; actives raise or lower the signal. In a few lines:
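FAS transcript level was measured by TaqMan qRT-PCR against three housekeeping genes after 48 h chemical exposure. Cells were HepaRG, 0.5% DMSO vehicle, with a top concentration of 100 uM and half-log dilutions over eight points, in duplicate.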

Read-out in assay [3]: Fatty acid synthase (Homo sapiens) (UniProt P49327)
Put plainly: LTEA_HepaRG_FASN: Life Technologies and Expression Analysis (LTEA) Assay for Fatty Acid Synthase (FASN) using HepaRG (AID 2283448).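 As to AC50: differentiated human HepaRG liver cells in serum-free induction medium.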 To be noted: mRNA level, 48 h; actives raise or lower the signal. In a few lines:
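HepaRG, 48 h exposure, 8-pt half-log series top 100 uM, 0.5% DMSO vehicle, duplicates. Readout: FASN transcript by Fluidigm qRT-PCR; housekeeping-normalized; bidirectional curve fit vs DMSO baseline.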

Read-out in assay [4]: Cyclin Dependent Kinase Inhibitor 1A (CDKN1A), CDKN1A (gene 1026)
Put plainly: LTEA_HepaRG_CDKN1A: Life Technologies and Expression Analysis (LTEA) Assay for Cyclin Dependent Kinase Inhibitor 1A (CDKN1A) using HepaRG (AID 2283450). To be noted: mRNA level, 48 h; actives raise or lower the signal. An outline of the steps:
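HepaRG, 48 h dosing, 8-pt half-log series from 100 uM top, 0.5% DMSO vehicle, duplicates. Readout: TaqMan qRT-PCR of CDKN1A transcript, housekeeping-normalized (ACTB, GAPDH, POLR2A). Up/down curve fit relative to DMSO.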

Read-out in assay [5]: Cyclin D1 (CCND1), CCND1 (gene 595)
Put plainly: LTEA_HepaRG_CCND1: Life Technologies and Expression Analysis (LTEA) Assay for Cyclin D1 (CCND1) using HepaRG (AID 2283451).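 As to AC50: differentiated human HepaRG liver cells in serum-free induction medium.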 The conditions noted are these: mRNA level, 48 h; actives raise or lower the signal. An outline of the steps:
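qRT-PCR (Fluidigm 96.96 array) read-out of transcript level, housekeeping-normalized (ACTB/GAPDH/POLR2A). HepaRG cells, 48 h chemical exposure, 8-point half-log series from 100 uM, 0.5% DMSO vehicle; gain or loss relative to DMSO baseline.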

Read-out in assay [6]: catalase (CAT), CAT (gene 847)
Put plainly: LTEA_HepaRG_CAT: Life Technologies and Expression Analysis (LTEA) Assay for catalase (CAT) using HepaRG (AID 2283452). The conditions noted are these: mRNA level, 48 h; actives raise or lower the signal. In a few lines: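 Expression of CAT was quantified by TaqMan qRT-PCR with ACTB/GAPDH/POLR2A normalization after 48 h chemical exposure of HepaRG. Eight-point half-log series, top 100 uM, in 0.5% DMSO; gain or loss fitted against vehicle.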

Read-out in assay [7]: flavin-containing dimethylaniline monooxygenases 3 (FMO3), FMO3 (gene 2328)
Put plainly: LTEA_HepaRG_FMO3: Life Technologies and Expression Analysis (LTEA) Assay for flavin-containing dimethylaniline monooxygenases 3 (FMO3) using HepaRG (AID 2283453).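 As to AC50: differentiated human HepaRG liver cells in serum-free induction medium.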 To be noted: mRNA level, 48 h; actives raise or lower the signal. An outline of the steps: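 Eight-point concentration-response in serum-free HepaRG cultures (top 100 uM, 0.5% DMSO, 48 h). Read-out: FMO3 mRNA level normalized to three endogenous control genes, fitted bidirectionally versus vehicle.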

Read-out in assay [8]: Cytochrome P450 (CYP1A1), CYP1A1 (gene 1543)
Put plainly: LTEA_HepaRG_CYP1A1: Life Technologies and Expression Analysis (LTEA) Assay for Cytochrome P450 (CYP1A1) using HepaRG (AID 2283454). To be noted: mRNA level, 48 h; actives raise or lower the signal. An outline of the steps:
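qRT-PCR read-out: CYP1A1 transcript normalized to three housekeeping genes, fitted bidirectionally against 0.5% DMSO vehicle baseline. Human HepaRG cells, 48 h chemical exposure, 8-point half-log series topping at 100 uM.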

Read-out in assay [9]: CFLAR gene, CFLAR (gene 8837)
Nature of the assay: LTEA_HepaRG_CFLAR: Life Technologies and Expression Analysis (LTEA) Assay for CFLAR gene using HepaRG (AID 2283455). The conditions noted are these: mRNA level, 48 h; actives raise or lower the signal. An outline of the steps:
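Transcript level by qRT-PCR (normalized to ACTB, GAPDH and POLR2A) after 48 h chemical exposure of HepaRG cells, top concentration 100 uM with half-log steps, 0.5% DMSO vehicle, duplicates; fitted bidirectionally against DMSO baseline.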

Read-out in assay [10]: Forkhead box O1 (FOXO1), FOXO1 (gene 2308)
Nature of the assay: LTEA_HepaRG_FOXO1: Life Technologies and Expression Analysis (LTEA) Assay for Forkhead box O1 (FOXO1) using HepaRG (AID 2283456). To be noted: mRNA level, 48 h; actives raise or lower the signal. In a few lines:
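FOXO1 transcript quantified by qRT-PCR after 48 h chemical exposure (top 100 uM, half-log steps, 0.5% DMSO) of HepaRG cells, housekeeping-normalized (ACTB/GAPDH/POLR2A). Changes fitted in both directions relative to vehicle.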

Assay [11] can be described thus: CEETOX_H295R_TESTO: CeeTox H295R High-throughput Steroidogenesis Assay for Testosterone (TESTO) (AID 2283457). To be noted: actives raise or lower the signal. In a few lines: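 Readout: testosterone quantified by HPLC-MS/MS (C18, ESI positive) after MTBE liquid-liquid extraction of culture medium. Cells were H295R, 48 h chemical exposure per OECD 456 with modifications. Gain or loss of signal fitted relative to DMSO.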

Read-out in assay [12]: growth arrest and DNA damage 45 (GADD45A), GADD45A (gene 1647)
Nature of the assay: LTEA_HepaRG_GADD45A: Life Technologies and Expression Analysis (LTEA) Assay for growth arrest and DNA damage 45 (GADD45A) using HepaRG (AID 2283458). To be noted: mRNA level, 48 h; actives raise or lower the signal. An outline of the steps:
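HepaRG, 48 h exposure, 8 conc. (top 100 uM, half-log steps), 0.5% DMSO vehicle, duplicates. Read-out: qRT-PCR mRNA level, housekeeping-normalized (ACTB/GAPDH/POLR2A). Curves fit bidirectionally vs DMSO baseline.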

Read-out in assay [13]: Forkhead box O3 (FOXO3), FOXO3 (gene 2309)
Nature of the assay: LTEA_HepaRG_FOXO3: Life Technologies and Expression Analysis (LTEA) Assay for Forkhead box O3 (FOXO3) using HepaRG (AID 2283459). The conditions noted are these: mRNA level, 48 h; actives raise or lower the signal. In a few lines: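 FOXO3 transcript measured by qRT-PCR (normalized to ACTB, GAPDH, POLR2A) after 48 h exposure of HepaRG cells in serum-free induction medium. Duplicates, eight half-log concentrations up to 100 uM, 0.5% DMSO; gain or loss fitted against DMSO.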

Read-out in assay [14]: ABC Transporter (ABCB1), ABCB1 (gene 5243)
Nature of the assay: LTEA_HepaRG_ABCB1: Life Technologies and Expression Analysis (LTEA) Assay for ABC Transporter (ABCB1) using HepaRG (AID 2283460). The conditions noted are these: mRNA level, 48 h; actives raise or lower the signal. An outline of the steps:
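ABCB1 transcript level measured by TaqMan qRT-PCR against three housekeeping genes after 48 h chemical exposure of differentiated HepaRG cells. Top concentration 100 uM, half-log steps, eight points, 0.5% DMSO vehicle; bidirectional fit relative to DMSO.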

Read-out in assay [15]: ABC Transporter (ABCC3), ABCC3 (gene 8714)
Put plainly: LTEA_HepaRG_ABCC3: Life Technologies and Expression Analysis (LTEA) Assay for ABC Transporter (ABCC3) using HepaRG (AID 2283462). To be noted: mRNA level, 48 h; actives raise or lower the signal. An outline of the steps: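 qRT-PCR read-out of ABCC3 transcript, normalized to three housekeeping genes (ACTB, GAPDH, POLR2A), after 48 h chemical exposure of human HepaRG cells. Eight half-log concentrations, highest 100 uM, in 0.5% DMSO; gain or loss fitted relative to DMSO baseline.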

Read-out in assay [16]: ABC Transporter (ABCB11), ABCB11 (gene 8647)
Put plainly: LTEA_HepaRG_ABCB11: Life Technologies and Expression Analysis (LTEA) Assay for ABC Transporter (ABCB11) using HepaRG (AID 2283463). The conditions noted are these: mRNA level, 48 h; actives raise or lower the signal. In a few lines:
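ABCB11 transcript levels quantified by TaqMan qRT-PCR against three housekeeping genes after 48 h chemical exposure of HepaRG cultures. Concentrations up to 100 uM in half-log steps, 0.5% DMSO vehicle; both induction and suppression scored.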

Read-out in assay [17]: ABC Transporter (ABCC2), ABCC2 (gene 1244)
Put plainly: LTEA_HepaRG_ABCC2: Life Technologies and Expression Analysis (LTEA) Assay for ABC Transporter (ABCC2) using HepaRG (AID 2283464). The conditions noted are these: mRNA level, 48 h; actives raise or lower the signal. An outline of the steps:
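qRT-PCR (TaqMan, Fluidigm array) read-out of ABCC2 mRNA, normalized to three housekeeping genes. Differentiated HepaRG cells were treated 48 h in serum-free induction medium with 8-point half-log series from 100 uM in 0.5% DMSO; curves fitted bidirectionally relative to DMSO.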

Assay [18] can be described thus: CEETOX_H295R_ESTRADIOL: CeeTox H295R High-throughput Steroidogenesis Assay for Estradiol (AID 2283440).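 Also: estradiol secreted into medium quantified by LC-MS/MS after dansyl derivatisation.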 The conditions noted are these: actives raise or lower the signal. In a few lines: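 H295R, 48 h forskolin (10 uM) prestim → 48 h compound, 0.1% DMSO final. Estradiol in medium: MTBE extraction, dansyl chloride derivatization, LC-MS/MS. Fit bidirectional vs DMSO baseline; MTT viability in same wells.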

Read-out in assay [19]: Cyclin D2 (CCND2), CCND2 (gene 894)
Nature of the assay: LTEA_HepaRG_CCND2: Life Technologies and Expression Analysis (LTEA) Assay for Cyclin D2 (CCND2) using HepaRG (AID 2283449). The conditions noted are these: mRNA level, 48 h; actives raise or lower the signal. An outline of the steps: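 CCND2 transcript levels, quantified by qRT-PCR and normalised to three housekeeping genes, were fitted bidirectionally against 0.5% DMSO. HepaRG cultures were dosed 48 h in duplicate with an 8-point half-log series up to 100 uM.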

Sequence of Fatty acid synthase (Homo sapiens) (P49327 whole entry, looked up): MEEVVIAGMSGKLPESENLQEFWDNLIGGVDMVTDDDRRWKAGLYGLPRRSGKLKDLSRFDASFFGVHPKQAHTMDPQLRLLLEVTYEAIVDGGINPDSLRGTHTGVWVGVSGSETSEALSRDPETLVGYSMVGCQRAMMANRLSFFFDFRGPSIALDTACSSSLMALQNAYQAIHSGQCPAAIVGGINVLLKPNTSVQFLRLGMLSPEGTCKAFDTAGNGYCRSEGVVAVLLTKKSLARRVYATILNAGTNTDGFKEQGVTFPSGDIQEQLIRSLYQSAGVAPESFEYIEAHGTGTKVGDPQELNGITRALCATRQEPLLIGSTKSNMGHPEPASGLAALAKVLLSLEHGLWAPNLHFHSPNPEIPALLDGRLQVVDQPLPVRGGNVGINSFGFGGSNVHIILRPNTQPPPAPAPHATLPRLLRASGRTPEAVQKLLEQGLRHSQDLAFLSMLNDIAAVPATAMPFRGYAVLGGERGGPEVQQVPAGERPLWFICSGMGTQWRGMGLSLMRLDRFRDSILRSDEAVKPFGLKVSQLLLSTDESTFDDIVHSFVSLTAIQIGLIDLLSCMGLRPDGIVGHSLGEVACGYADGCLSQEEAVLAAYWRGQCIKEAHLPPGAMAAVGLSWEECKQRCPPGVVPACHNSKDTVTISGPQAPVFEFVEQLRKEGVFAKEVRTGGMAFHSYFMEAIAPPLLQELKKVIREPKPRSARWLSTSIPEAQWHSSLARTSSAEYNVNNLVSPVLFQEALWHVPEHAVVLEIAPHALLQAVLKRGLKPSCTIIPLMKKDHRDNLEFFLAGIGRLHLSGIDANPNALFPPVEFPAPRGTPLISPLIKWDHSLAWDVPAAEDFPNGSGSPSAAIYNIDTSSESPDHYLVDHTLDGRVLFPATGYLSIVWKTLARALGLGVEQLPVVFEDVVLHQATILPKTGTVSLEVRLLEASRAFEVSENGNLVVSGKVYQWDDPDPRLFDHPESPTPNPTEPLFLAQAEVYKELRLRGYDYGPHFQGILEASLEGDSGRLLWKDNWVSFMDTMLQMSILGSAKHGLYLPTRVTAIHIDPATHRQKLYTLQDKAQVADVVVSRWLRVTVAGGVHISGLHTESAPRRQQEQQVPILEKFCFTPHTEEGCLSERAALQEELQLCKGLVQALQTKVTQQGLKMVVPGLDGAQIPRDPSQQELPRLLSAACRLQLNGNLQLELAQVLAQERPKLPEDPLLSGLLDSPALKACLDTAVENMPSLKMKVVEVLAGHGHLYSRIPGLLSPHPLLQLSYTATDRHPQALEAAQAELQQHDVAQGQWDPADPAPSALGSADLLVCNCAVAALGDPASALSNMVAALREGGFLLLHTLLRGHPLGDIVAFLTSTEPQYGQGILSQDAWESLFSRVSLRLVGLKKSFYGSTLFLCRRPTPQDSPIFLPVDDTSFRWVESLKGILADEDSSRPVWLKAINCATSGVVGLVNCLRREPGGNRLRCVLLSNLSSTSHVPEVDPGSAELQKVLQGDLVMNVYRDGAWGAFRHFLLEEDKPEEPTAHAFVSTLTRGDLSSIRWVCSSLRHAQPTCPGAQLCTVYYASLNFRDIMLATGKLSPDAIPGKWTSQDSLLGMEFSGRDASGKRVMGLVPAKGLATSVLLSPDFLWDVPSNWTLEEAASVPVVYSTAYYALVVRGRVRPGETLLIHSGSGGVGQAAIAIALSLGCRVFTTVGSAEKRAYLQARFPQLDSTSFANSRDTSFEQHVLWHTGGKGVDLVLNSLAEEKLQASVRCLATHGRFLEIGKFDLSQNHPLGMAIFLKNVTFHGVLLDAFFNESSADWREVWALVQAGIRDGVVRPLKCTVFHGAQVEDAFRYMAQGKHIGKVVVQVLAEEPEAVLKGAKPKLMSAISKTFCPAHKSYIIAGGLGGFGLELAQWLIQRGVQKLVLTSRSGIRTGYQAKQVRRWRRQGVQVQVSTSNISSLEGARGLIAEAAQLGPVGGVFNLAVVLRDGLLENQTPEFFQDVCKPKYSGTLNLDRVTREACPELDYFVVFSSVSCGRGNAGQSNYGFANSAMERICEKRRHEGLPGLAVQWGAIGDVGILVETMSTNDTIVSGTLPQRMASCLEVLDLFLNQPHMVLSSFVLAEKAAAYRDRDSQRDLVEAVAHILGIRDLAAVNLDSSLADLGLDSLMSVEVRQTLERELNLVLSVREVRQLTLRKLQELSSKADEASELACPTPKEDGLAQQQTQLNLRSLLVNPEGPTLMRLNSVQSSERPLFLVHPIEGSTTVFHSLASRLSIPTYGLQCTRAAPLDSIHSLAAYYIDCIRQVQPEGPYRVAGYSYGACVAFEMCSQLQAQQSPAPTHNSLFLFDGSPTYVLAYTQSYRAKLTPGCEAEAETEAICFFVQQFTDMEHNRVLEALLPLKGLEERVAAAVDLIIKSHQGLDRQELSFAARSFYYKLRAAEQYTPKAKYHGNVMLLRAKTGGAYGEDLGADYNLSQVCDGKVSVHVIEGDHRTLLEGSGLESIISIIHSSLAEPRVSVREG

The AC50 is the concentration giving half of the maximal activity seen. In the case of `CCCC1COC(Cn2cncn2)(c2ccc(Cl)cc2Cl)O1` (centres undefined), the call in assay [1], in assay [11], in assay [13] and in [14] was inactive. Besides, the AC50 is 72 µM (active) in [2]; 83.3 µM (active) in assay [3]; 33.2 µM (active) in [4]; 90.2 µM (active) in assay [5]; 37.2 µM (active) in [6]; 34.6 µM (active) in assay [7]. In addition, the AC50 in assay [8] was 40 µM (active); in assay [9] it was 77.7 µM (active); in assay [10] it was 76.1 µM (active); in assay [12], 67.2 µM (active); in [15] it was 12.2 µM (active); in [16], 36.9 µM (active). The AC50 in assay [17] is 68.5 µM (active).

For the molecule `Oc1ccccc1-c1ccccc1`, the figures for the AC50 in [18] and in assay [1] were 32 µM (active) and 50 µM (active), respectively. The call in assay [18], in [1], in assay [2], in [3], in assay [19] and in assay [4] was inactive. Further, the molecule was called inactive in assay [5], in assay [6], in assay [7], in [8], in assay [9] and in [10]. Further, the result in [12], in [13], in assay [14], in assay [15], in [16] and in assay [17] was inactive.

On to `C=CC1(C)OC(=O)N(c2cc(Cl)cc(Cl)c2)C1=O` (centres undefined), for which the molecule was called inactive in [18], in [2], in [3], in assay [19], in assay [4] and in [5]. The result in assay [6], in [7], in assay [9], in assay [10], in assay [12] and in assay [13] was inactive. Also, the call in assay [15] and in assay [17] was inactive. Further, the AC50 in assay [1] was 17.5 µM (active); in assay [8], 24.6 µM (active); in assay [16] it was 38.3 µM (active).
